This is an account of results in PubChem BioAssay (Tox21).

The source made the active and inactive calls. Where a call stands in place of a potency, no number is given. The call rests on the fitted dose curve.

The target in the experiment is Muscarinic acetylcholine receptor M1 (Homo sapiens) (UniProt P11229). Briefly: Cholinergic receptor muscarinic 1 (CHRM1) small molecule agonists, cell-based qHTS assay (AID 1963589). Further: nearly all actives have a fitted effect of over 35% in size. The conditions noted are these: CHRM1-CHO cells, agonist mode, calcium flux fluorescence; series mostly up to 76.8 µM. The source says: National Center for Advancing Translational Sciences [NCATS]
Sequence of Muscarinic acetylcholine receptor M1 (Homo sapiens) (P11229 whole entry, looked up): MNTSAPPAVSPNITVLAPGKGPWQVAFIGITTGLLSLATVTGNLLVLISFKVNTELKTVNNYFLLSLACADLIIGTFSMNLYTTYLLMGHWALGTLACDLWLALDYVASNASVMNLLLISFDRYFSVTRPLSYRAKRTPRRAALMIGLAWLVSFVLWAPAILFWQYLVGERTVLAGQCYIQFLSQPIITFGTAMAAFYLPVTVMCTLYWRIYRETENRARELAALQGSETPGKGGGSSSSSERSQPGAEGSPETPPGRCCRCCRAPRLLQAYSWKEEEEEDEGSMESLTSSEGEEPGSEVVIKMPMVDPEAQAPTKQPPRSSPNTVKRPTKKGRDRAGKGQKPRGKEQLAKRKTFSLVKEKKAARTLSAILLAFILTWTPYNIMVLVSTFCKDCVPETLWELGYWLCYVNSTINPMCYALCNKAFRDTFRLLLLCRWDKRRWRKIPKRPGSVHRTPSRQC
Division of Preclinical Innovation [DPI]
U.S. Environmental Protection Agency [EPA]
National Institutes of Environmental Health Sciences [NIEHS]
National Toxicology Program [NTP]
U.S. Food and Drug Administration [FDA]
The CHRM1 is a muscarinic receptor. This receptor plays a crucial role in learning and memory processes and has long been identified as a promising therapeutic target for the improvement of cognitive decline in Alzheimer's disease (AD). The CHRM1-CHO cell line stably expressing human muscarinic acetylcholine receptor M1 (CHRM1) can be used for screening agonists and antagonists of interactions between CHRM1 and its ligands. The CHRM1-CHO Calcium Flux Assay is a homogeneous fluorescence-based assay for detecting the intracellular calcium level using FDSS kinetic plate reader system.
CHRM1-CHO cells were dispensed at 1000 cells/3uL/well in 1536-well black-clear bottom plates using a Multidrop Dispenser. After the assay plates were incubated at a 37 C/5% CO2 incubator for 18 h, 3 uL of Dye Loading Buffer was transferred to the assay plate by a Flying Reagent Dispenser. The assay plates were incubated at 37 C for 1h. For agonist mode, 23 nL of compounds dissolved in DMSO, positive controls or DMSO only was transferred to the assay plate by a pin tool. […] Each test compound was measured at 15 concentrations in three independent runs.
A general note: qHTS replaces the single test concentration by a dilution series.
With `Cc1cccc2ccccc12`, the Potency result is “inactive”.

With `Cc1cccc(C)c1`, the Potency entry is “inactive”.

For `NS(=O)(=O)c1cc2c(cc1Cl)NC=NS2(=O)=O`, the Potency entry was “inactive”.

For `O=C1C(N(CO)C(=O)NCO)N(CO)C(=O)N1CO` (stereo not given), the Potency result was “inactive”.

Regarding `COC(=O)C(C)Oc1ccc(Oc2ncc(C(F)(F)F)cc2Cl)cc1` (stereo not given), the Potency result was “inactive”.

Take `CC(=O)OC/C=C(C)/C=C/C=C(C)/C=C/C1=C(C)CCCC1(C)C`: the Potency result was “inactive”.

For `CCCCOC(=O)CCCCCCCCC(=O)OCCCC`, the Potency result is “inactive”.

As to `CCCCC(CC)COC(=O)CCCCC(=O)OCC(CC)CCCC` (stereo not given), the Potency result is “inactive”.

For `CCCCCCCCCCCCc1ccccc1O`, the Potency entry was “inactive”.

Turning to `CCCCCCCCCCC=CC1CC(=O)OC1=O` (stereo not given), the Potency entry is “inactive”.

With `C=CCOC(=O)C(=C)C`, the Potency entry is “inactive”.

Turning to `CC1(C)C(=O)N(Cl)C(=O)N1Cl`, the Potency entry is “inactive”.

Take `Cc1ccc(C(C)C)cc1`: the Potency result was “inactive”.

As to `Cc1ccc(O)cc1`, the Potency entry was “inactive”.

As to `CC1(C)CC(N=C=O)CC(C)(CN=C=O)C1` (stereo not given), the Potency entry is “inactive”.

For `C/C=C/c1ccc(OCC)c(O)c1`, the Potency entry is “inactive”.

On to `Nc1ccccc1[N+](=O)[O-]`, for which the Potency entry was “inactive”.

As for `CC1(C)NC(=O)NC1=O`, the Potency result was “inactive”.

For `O=S1(=O)CC=CC1`, the Potency entry was “inactive”.

For the compound `CCOC(=O)CC(=O)OCC`, the Potency result was “inactive”.

As for `Clc1ccccn1`, the Potency result is “inactive”.

Regarding `CCO[Si](CCCNC(N)=O)(OCC)OCC`, the Potency entry is “inactive”.

Turning to `CC(=O)OC(C)C`, the Potency result is “inactive”.

As to `COc1cc([C@H]2Oc3cc([C@H]4Oc5cc(O)cc(O)c5C(=O)[C@@H]4O)ccc3O[C@@H]2CO)ccc1O`, the Potency entry was “inactive”.

With `Clc1ccc(Cl)c(Cl)c1Cl`, the Potency entry was “inactive”.

For the compound `OCCOCCOCCO`, the Potency result was “inactive”.

In the case of `Cc1cc(Cc2cc(C)cc(C(C)(C)C)c2O)c(O)c(C(C)(C)C)c1`, the Potency entry is “inactive”.

Take `Cc1ccc(C)c(S(=O)(=O)O)c1`: the Potency entry was “inactive”.

Turning to `c1cc(-c2ccncc2)ccn1`, the Potency entry was “inactive”.

With `Clc1cc(Cl)c(Cl)cc1Cl`, the Potency result is “inactive”.

Consider `CC(=O)C1=C(C)[C@@H]2C[C@@]3(C1)[C@H](C)CC[C@H]3C2(C)C`, for which the Potency result was “inactive”.

Regarding `CC1=CCC2CC1C2(C)C` (stereo not given), the Potency result is “inactive”.

For `CCCCC(CC)C(=O)O` (stereo not given), the Potency entry is “inactive”.

Turning to `CN(C)CCC(c1ccccc1)c1ccccn1` (stereo not given), the Potency entry was “inactive”.

Take `CCCCC/C(C=O)=C\c1ccccc1`: the Potency entry is “inactive”.

For the compound `CC[N+](CC)(CC(=O)Nc1c(C)cccc1C)Cc1ccccc1`, the Potency entry is “inactive”.

For the compound `O=C1C(c2[nH]c3ccccc3c2O)=Nc2ccccc21`, the Potency entry was “inactive”.

On to `CCCCCCCCCCCCCCCC(=O)OC(C)C`, for which the Potency entry was “inactive”.

As to `Cc1ncc([N+](=O)[O-])n1C`, the Potency result was “inactive”.

As to `CCCCOC(=O)COc1ccc(Cl)cc1Cl`, the Potency entry is “inactive”.
